USP30 inh: inhibitors of human USP30 deubiquitinase; Q70CQ3; purified USP30, Ub-rhodamine cleavage fluorescence; inhibition, % at 25 µM; 47,000 tested, 5.3% active
USP28 block: inhibitors of human USP28 deubiquitinase | Q96RU2 | purified USP28, Ub-rhodamine cleavage fluorescence, 30 min | inhibition, % at 25 µM | 47,000 tested, 3% active | AID 1645857
Target sequence (Q96RU2 whole entry, looked up): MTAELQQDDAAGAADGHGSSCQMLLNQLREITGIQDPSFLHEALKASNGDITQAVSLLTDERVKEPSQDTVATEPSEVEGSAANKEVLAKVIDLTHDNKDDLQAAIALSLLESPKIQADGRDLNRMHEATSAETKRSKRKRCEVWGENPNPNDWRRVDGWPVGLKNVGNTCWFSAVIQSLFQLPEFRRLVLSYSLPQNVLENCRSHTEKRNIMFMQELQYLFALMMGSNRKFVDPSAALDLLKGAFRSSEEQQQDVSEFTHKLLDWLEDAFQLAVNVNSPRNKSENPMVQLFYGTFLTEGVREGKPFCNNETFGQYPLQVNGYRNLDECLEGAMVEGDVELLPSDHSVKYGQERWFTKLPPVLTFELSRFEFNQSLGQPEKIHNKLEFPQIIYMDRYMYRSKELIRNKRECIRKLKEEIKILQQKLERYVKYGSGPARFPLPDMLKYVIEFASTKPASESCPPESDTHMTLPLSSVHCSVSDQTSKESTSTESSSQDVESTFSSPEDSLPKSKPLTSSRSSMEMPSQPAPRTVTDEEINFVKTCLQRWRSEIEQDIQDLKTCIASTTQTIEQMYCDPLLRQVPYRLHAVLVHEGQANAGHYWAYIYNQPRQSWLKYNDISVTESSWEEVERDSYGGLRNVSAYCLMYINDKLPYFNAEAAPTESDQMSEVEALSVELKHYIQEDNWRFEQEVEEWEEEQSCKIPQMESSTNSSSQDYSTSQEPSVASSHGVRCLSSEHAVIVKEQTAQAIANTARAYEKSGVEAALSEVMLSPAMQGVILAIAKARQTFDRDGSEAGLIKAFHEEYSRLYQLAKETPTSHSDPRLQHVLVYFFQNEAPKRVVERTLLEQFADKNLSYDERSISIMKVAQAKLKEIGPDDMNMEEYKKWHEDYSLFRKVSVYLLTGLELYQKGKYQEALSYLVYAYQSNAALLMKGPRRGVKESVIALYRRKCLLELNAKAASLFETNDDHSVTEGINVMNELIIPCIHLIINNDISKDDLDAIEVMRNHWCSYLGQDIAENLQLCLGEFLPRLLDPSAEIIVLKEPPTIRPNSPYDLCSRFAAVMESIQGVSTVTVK
Hits are given with their value; – = inactive. Rows were chosen to be rich in hits. Some 7% of all compounds tested hit in one or more screens of this group. Cut-off read from the data, not from the text of the source: active = inhibition above about 30%; inactive = the rest.

SMILES | USP30 inh | USP28 block
Cc1cnc(C2CN(C(=O)C3(c4ccccc4)CCCC3)CCO2)[nH]1 (stereo not given) | – | –
Cc1ccc(CCNC(=O)c2cc(Nc3ccccc3C)nc3ccccc23)cc1 | – | –
O=C(NC1CCN(Cc2ccccc2)CC1)c1ccc(Cn2c(=O)c3ccccc3n(Cc3ccccc3F)c2=O)cc1 | 34 | –
CCN(CC)CCNc1ncnc2c1c(C)c(C)n2Cc1cccnc1 | – | –
Cc1ccc(CS(=O)c2nc3c(c(N4CCN(C)CC4)n2)CCCC3)cc1 (stereo not given) | – | –
COc1cccc(CNC(=O)c2ccccc2OCc2ccccc2)c1 | 41 | –
CCn1cc(-c2nc(C)c(C(=O)NCc3ccncc3)s2)c2cccnc21 | – | –
O=C(CCc1nnc2ccc(N3CCCCC3)nn12)N1CCN(Cc2ccccc2)CC1 | – | –
Cc1nonc1NC(=O)CN1CCC(C2CC=CCN(Cc3ccc(F)cc3)C2=O)CC1 (stereo not given) | – | –
COc1ccccc1C1CC(=O)Nc2n[nH]c(-c3ccccc3)c21 (stereo not given) | – | –
Cc1oc(-c2[nH]ncc2C(=O)N(C)C)cc1S(=O)(=O)NCc1ccccc1Cl | – | –
C/C=C/C=C/[C@@H]1Cc2cc(O)cc(O)c2O1 | 81.8 | 91.4
COC(=O)C1=CC(OC)=C(Cl)C(=O)C12OC(=O)c1c(O)cc(C)cc1O2 (stereo not given) | – | –
CC(=O)N1CCCCCC1C1CCN(c2nccc(C(F)(F)F)n2)CC1 (stereo not given) | – | –
CCOC(=O)c1cccc(NC(=O)Nc2cccn3nc(C)nc23)c1 | – | 83
Cc1ccc(C(=O)NNC(=O)CSc2nnc(Cc3ccccc3)n2Cc2ccccc2)cc1 | – | –
Cc1[nH]c2ccccc2c1CCNC(=O)/C(=C/c1ccccc1)NC(=O)c1ccccc1 | – | –
O=C(CCSCc1cccc(F)c1)NCCc1ccc(Cl)cc1 | 37 | –
CCOC(=O)C1C(=O)NC(c2ccccc2)=NC1c1ccc(C(F)(F)F)cc1 (stereo not given) | 41 | –
COc1cccc(-c2cc(C(=O)N3CC(c4nc5ccccc5[nH]4)C3)[nH]n2)c1 | – | 33
CCCC(=O)Nc1ccc(SCc2nnc(-c3ccccc3)o2)cc1 | – | 66
CC(C)C(NC(=O)c1ccccc1)C(=O)N1CC=C(c2ccccc2)CC1 (stereo not given) | – | –
O=C(NC1CCCC1)c1ccc(Cn2c(=O)c3ccccc3n(Cc3ccc(F)cc3)c2=O)cc1 | – | –
Cc1ccccc1-n1ncc(C(=O)Nc2cccc(C#N)c2)c1C1CC1 | – | 41.7
O=C(CSc1nnc(-c2ccc3c(c2)OCCO3)o1)N1CCCc2ccccc21 | – | –
SMILES | USP30 inh | USP28 block
COc1cccc(NC(=O)C2C3C=CC4(O3)C2C(=O)N(CCc2ccc(Cl)cc2)C4C(=O)NC2CCCCC2)c1 (stereo not given) | – | –
Cc1cccc(NC(=O)CCc2cccc3[nH]ccc23)c1C | – | –
Cc1cccc(C(=O)Nc2cccc(SC(C(=O)Nc3ccc(Cl)c(C(=O)O)c3)c3ccccc3)c2)c1 (stereo not given) | 47 | 44
COc1ccc(Cn2nnc(-c3cccc(Cl)c3)n2)cc1F | – | 35.0
CCCc1cc(Sc2ccc(NC(=O)c3ccccc3)cc2)n2ncnc2n1 | – | –
Fc1ccccc1-c1nnc2n1-c1ccccc1SC2 | – | –
O=C(NCc1cccnc1)c1ccc(Cn2cnc3ccccc3c2=O)o1 | – | –
CCOc1ccccc1NC(=O)CCc1nc2ccccc2s1 | – | –
COc1cccc(-n2c(SCC(=O)N3CCc4ccccc43)nnc2-c2cccnc2)c1 | – | –
COc1cccc(CCN2C[C@@]34CN(Cc5cnn(C)c5)C[C@@H](C[C@@H]3S2(=O)=O)O4)c1 | – | –
N#Cc1c(-c2ccccc2)nc(N2CCCC2)nc1N1CCCC1 | – | –
CC(=O)c1ccc(NC(=O)C[n+]2cc(-c3ccc(Cl)cc3)n3c2CCC3)cc1 | – | –
CCOc1ccc(NC(=O)COC(=O)C2(c3ccc(F)cc3)CCCC2)cc1 | – | –
Cc1nc(N2CCCCC2)ncc1-c1cc(=O)[nH]c(N2CCc3ccccc32)n1 | – | –
COc1ccc(CNC(=O)c2ccccc2NC(=O)c2ccc(F)cc2)cc1 | – | –
CN1C(=O)OC[C@@H]2CCN(C(=O)Nc3ccccc3F)C[C@H]21 | – | –
CCOc1cc(=O)c(C(=O)N2CCC(C)CC2)nn1-c1ccc(C)cc1 | – | –
Cn1c(=O)c(C(=O)Nc2ccc(Br)cc2)nc2ccccc21 | 33.6 | –
N#Cc1ccc(C(=O)N(C(=O)c2ccc(C#N)cc2)c2ncccn2)cc1 | – | –
Cc1cc(-c2cnc(N3CCCC3)nc2[C@H]2CCCO2)on1 | – | –
COc1ccc(C2=NC(=O)C(CC(=O)Nc3cccc(Cl)c3Cl)S2)cc1 (stereo not given) | – | –
COc1cc2c(cc1OC)C(COc1ccc([N+](=O)[O-])cc1)N(C(=O)COc1ccccc1)CC2 (stereo not given) | – | –
COc1cccc(C(=O)NCC(c2cccnc2)S(=O)(=O)c2ccc(Cl)cc2)c1 (stereo not given) | – | –
O=C(CSc1nnc2ccc(-c3ccccc3)nn12)Nc1ccc(F)cc1 | 34 | –
COc1ccc(OC)c(-n2nnnc2SCc2ccccn2)c1 | – | –
SMILES | USP30 inh | USP28 block
CN1C[C@@H](NC(=O)Nc2cccc(C#N)c2)C[C@H]1c1nc(-c2ccc(F)cc2)no1 | – | –
Cc1cc(C)cc(-n2ccn3c(CCC(=O)Nc4cccc(F)c4)nnc3c2=O)c1 | – | –
CCCc1nc2sc3c(NC4CCCCC4)ncnc3c2c2c1CCC2 | – | 74.8
O=C(Nc1cc(S(=O)(=O)N2CCOCC2)ccc1N1CCOCC1)c1cc2c(s1)CCCC2 | 30.3 | –
COCCCn1c(C(N)=O)cc2c(=O)n3cccc(C)c3nc21 | – | –
COc1cccc(CN2Cc3ccccc3OCC2=O)c1 | – | –
CCOC(=O)c1cc(-c2ccccc2)sc1NC(=O)CNc1cccc(C(C)=O)c1 | – | –
CC(=O)Nc1cc(-c2ccccc2)nn(CC(=O)Nc2ccccc2F)c1=O | – | –
O=C(CCc1ccc2c(c1)CCO2)Nc1cccnc1 | – | –
C=C(CCC(C)(C)/C=C/CC/C(C)=C/COC(COP(=O)(O)O[C@@H]1OC(C(N)=O)[C@@](C)(O)[C@H](OC(N)=O)C1O[C@@H]1OC(CO[C@@H]2OC(CO)[C@H](O)[C@H](O)C2O)[C@H](O[C@@H]2OC(CO)[C@H](O[C@@H]3OC(C(=O)NC4=C(O)CCC4=O)[C@H](O)[C@H](O)C3O)[C@H](O)C2NC(C)=O)C(O)[C@@H]1NC(C)=O)C(=O)O)CC1C(=C)CCCC1(C)C (stereo not given in full) | – | 44.1
O=C(C(c1ccccc1)c1ccccc1)N1CCC(c2nc3c(nnn3Cc3c(F)cccc3Cl)c(=O)[nH]2)CC1 | 44.2 | 37.6
CCOC(=O)c1[nH]c(C)c(CN(CC2CCCO2)C(=O)C(C)C)c1C (stereo not given) | – | –
CCc1ccc(CN(C)C(=O)c2ccc(NS(=O)(=O)c3ccc(F)c(F)c3)cc2)cc1 | 41.3 | –
Cn1c(NC(=O)c2cccc(Br)c2)c(-c2ccc(Cl)cc2)c(=O)c2ccccc21 | – | –
Cc1c(C)c2ccc(OCC(=O)NCc3ccncc3)c(C)c2oc1=O | 81.4 | –
CCNC(=O)c1c(C)oc2c1C1=NC(CC)CN1C=N2 (stereo not given) | – | –
O=C(COc1ccc(Cl)cc1)NCc1nnc(SCC(=O)N2CCc3ccccc32)o1 | 40 | –
COc1ccc2c(c1)CC(C(=O)NCc1ccc3c(c1)OCO3)CO2 (stereo not given) | – | –
O=C(CSc1nnc(-c2ccncc2)o1)N1CCCc2ccccc21 | 32 | –
Cc1ccc(S(=O)(=O)CCc2nc(-c3ccc(N4CCC(C)CC4)cc3)no2)cc1 | 45 | –
Cc1nc(-c2ccc(NC(=O)N3CCC(Cc4ccccc4)CC3)cc2)no1 | – | 39
Cc1ccc(C(=O)Nc2c(-c3ccc4c(c3)OCO4)c(=O)c3ccccc3n2C)cc1 | – | 46

Compound activity from PubChem BioAssay.
